# Experimental data taken from PubChem BioAssay.
# Unmarked numbers belong to inactive results. For some assays here: Measured potencies and affinities stand elsewhere. Calls of active or inactive are those of the source. Unless noted, no rule for the calls is given here.
# Experiments:
# [1] = antimalarial activity against Dd2 strain (AID 2302;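 active = growth inhibition above 50% at the single 2 µM test dose, taken to imply half-maximal potency below 2 µM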;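 also: 0% = DMSO untreated growth and 100% = chloroquine plus artemisinin killed control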); details: P. falciparum Dd2 in RBCs, LDH growth readout, 72 h; at 2 µM; hits give high values
# [2] = HepG2 cytotoxicity, primary screen, cytotoxicity control for P. falciparum antimalarial project, cell-based, ATP luminescence (AID 2303;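 active = inhibition above 50%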;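 also: 0% = DMSO wells and 100% = digitonin-killed cells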); details: HepG2 viability, 24-48 h, at 10 µM, hits give high values
# [3] = target: L-lactate dehydrogenase (Plasmodium falciparum (isolate CDC / Honduras)) (UniProt Q27743); assay: PfLDH activity inhibition – cell lysate, 3D7 strain, counter-screen for P. falciparum growth inhibition project (AID 2304);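 also: 0% = vehicle and 100% = reference inhibitor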; details: P. falciparum 3D7 crude extract, LDH APAD/NBT absorbance; at 2 µM; hits give high values
# [4] = inhibition of 3D7 malaria parasite growth – strain 3D7 (AID 2306);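 also: 0% = DMSO wells and 100% = chloroquine plus artemisinin control wells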; details: P. falciparum 3D7 erythrocytic growth, LDH absorbance, 72 h; at 2 µM; hits give high values
# [5] = target: Calcium-dependent protein kinase 1 (Plasmodium falciparum (isolate 3D7)) (UniProt P62344); assay: PfCDPK1 kinase inhibitors, biochemical, TCAMS library (AID 1159585; cut-off not given, nearly all actives have IC50 up to about 0.98 µM;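 also: inhibitors leave more ATP so luminescence rises with inhibition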); details: recombinant PfCDPK1, Kinase-Glo ATP depletion luminescence
# [6] = target: Plasmodium falciparum protein kinase 6 (PK6, PF3D7_1337100) (UniProt Q8IDW1); assay: PfPK6 kinase inhibitors, biochemical, TCAMS library (AID 1159586); details: recombinant PfPK6, Kinase-Glo ATP depletion luminescence
# [7] = target: Protein kinase 7 (PK7), Plasmodium falciparum 3D7 (PF3D7_0213400) (UniProt Q7YTF7); assay: inhibition of Plasmodium PK7 catalytic activity – biochemical, TCAMS antimalarial set, Kinase-Glo luminescence (AID 1159587); details: recombinant PfPK7, Kinase-Glo ATP depletion luminescence
# [8] = target: Calcium-dependent protein kinase 4 (Plasmodium falciparum (isolate 3D7)) (UniProt Q8IBS5); assay: PfCDPK4 kinase inhibitors, biochemical, TCAMS library (AID 1159588; cut-off not given, nearly all actives have IC50 up to about 0.91 µM); details: recombinant PfCDPK4, Kinase-Glo ATP depletion luminescence
# Sequence of Calcium-dependent protein kinase 4 (Plasmodium falciparum (isolate 3D7)) (Q8IBS5 whole entry, looked up): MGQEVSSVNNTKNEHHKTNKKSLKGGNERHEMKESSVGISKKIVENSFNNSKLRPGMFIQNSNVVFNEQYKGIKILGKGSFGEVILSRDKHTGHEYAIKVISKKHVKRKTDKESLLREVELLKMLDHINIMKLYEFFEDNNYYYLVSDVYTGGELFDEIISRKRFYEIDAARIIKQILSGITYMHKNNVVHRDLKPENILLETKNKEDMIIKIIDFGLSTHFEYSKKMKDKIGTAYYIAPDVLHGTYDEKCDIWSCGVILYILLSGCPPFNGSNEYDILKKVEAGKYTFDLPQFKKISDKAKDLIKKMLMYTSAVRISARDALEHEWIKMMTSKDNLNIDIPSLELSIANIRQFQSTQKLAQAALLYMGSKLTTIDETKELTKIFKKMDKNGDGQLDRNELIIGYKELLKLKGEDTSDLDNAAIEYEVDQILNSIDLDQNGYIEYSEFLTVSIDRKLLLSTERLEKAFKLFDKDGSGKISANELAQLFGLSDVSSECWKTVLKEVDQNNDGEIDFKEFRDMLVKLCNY
# Sequence of Calcium-dependent protein kinase 1 (Plasmodium falciparum (isolate 3D7)) (P62344 whole entry, looked up): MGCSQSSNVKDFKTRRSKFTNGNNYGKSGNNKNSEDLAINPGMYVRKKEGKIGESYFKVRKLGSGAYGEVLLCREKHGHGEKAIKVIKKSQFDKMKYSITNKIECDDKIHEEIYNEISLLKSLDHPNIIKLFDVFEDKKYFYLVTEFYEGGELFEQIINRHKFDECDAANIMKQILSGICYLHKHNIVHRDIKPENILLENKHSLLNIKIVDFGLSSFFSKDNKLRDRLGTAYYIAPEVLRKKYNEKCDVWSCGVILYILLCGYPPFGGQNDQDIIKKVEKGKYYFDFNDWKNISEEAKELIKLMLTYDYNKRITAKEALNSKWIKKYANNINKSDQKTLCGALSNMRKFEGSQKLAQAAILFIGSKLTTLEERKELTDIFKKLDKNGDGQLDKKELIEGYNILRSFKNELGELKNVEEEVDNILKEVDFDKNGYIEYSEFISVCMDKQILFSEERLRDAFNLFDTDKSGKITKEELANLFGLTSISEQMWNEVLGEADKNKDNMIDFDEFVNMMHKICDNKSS
# Sequence of Protein kinase 7 (PK7), Plasmodium falciparum 3D7 (PF3D7_0213400) (Q7YTF7 1-343): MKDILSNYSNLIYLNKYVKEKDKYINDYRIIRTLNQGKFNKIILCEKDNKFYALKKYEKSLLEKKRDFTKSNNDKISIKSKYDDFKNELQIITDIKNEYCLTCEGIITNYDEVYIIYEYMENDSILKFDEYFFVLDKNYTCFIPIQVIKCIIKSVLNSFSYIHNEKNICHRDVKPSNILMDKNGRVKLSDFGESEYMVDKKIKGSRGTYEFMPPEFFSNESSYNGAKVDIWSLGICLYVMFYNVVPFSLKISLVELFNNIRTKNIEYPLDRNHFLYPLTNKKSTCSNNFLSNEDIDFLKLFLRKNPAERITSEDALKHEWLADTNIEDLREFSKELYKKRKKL
# Sequence of L-lactate dehydrogenase (Plasmodium falciparum (isolate CDC / Honduras)) (Q27743 whole entry, looked up): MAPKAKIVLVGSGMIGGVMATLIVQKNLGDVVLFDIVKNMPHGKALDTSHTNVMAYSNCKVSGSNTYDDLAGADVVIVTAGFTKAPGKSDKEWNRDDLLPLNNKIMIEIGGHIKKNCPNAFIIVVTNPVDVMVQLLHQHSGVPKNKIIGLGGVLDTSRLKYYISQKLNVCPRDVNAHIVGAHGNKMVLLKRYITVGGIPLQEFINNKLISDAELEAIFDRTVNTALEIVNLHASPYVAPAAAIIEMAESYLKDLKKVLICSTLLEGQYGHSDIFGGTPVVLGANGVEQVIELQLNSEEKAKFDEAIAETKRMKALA
# Sequence of Plasmodium falciparum protein kinase 6 (PK6, PF3D7_1337100) (Q8IDW1 1-305): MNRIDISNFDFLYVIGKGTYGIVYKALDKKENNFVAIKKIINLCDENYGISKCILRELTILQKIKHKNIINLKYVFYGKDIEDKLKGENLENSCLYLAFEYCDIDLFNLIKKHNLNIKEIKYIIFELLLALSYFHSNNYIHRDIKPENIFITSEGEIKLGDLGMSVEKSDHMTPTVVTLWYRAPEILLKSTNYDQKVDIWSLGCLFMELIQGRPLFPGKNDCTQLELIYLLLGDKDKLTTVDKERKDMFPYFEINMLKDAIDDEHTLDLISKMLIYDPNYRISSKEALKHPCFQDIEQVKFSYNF
SMILES,growth inhibition [1],inhibition [2],inhibition [3],growth inhibition [4],outcome [5],outcome [6],outcome [7],outcome [8]
Cc1cccc2[nH]c(-c3cccc(-c4cccc(NC(=O)CN5CCN(C)CC5)c4)c3)nc12,99% (active),76% (active),-1%,101% (active),inactive,inactive,inactive,inactive
CSc1ccc(CN2CCC(NC(=O)c3ccc(-c4cccc(Cl)c4)s3)CC2)cc1,19%,75% (active),-2%,86% (active),inactive,inactive,inactive,inactive
CCCCCCCCc1c(C)[nH]c(C)c(Cl)c1=O,95% (active),-4%,-3%,96% (active),inactive,inactive,inactive,inactive
O=C(NC(NC(=S)Nc1ccc([N+](=O)[O-])cc1)C(Cl)(Cl)Cl)c1cccc(Cl)c1 (stereo not given),100% (active),24%,0%,97% (active),inactive,inactive,inactive,inactive
C=C[C@]1(C)C[C@@H](OC(=O)NC(=O)C2CCN(C(=O)CSc3ccccc3)CC2)[C@]2(C)[C@H](C)CC[C@]3(CCC(=O)[C@H]32)[C@@H](C)[C@@H]1O,74% (active),-3%,1%,93% (active),inactive,inactive,inactive,inactive
CCNc1cc(CC)nc(Nc2ccc(C)cc2)n1,24%,22%,-1%,100% (active),inactive,inactive,inactive,inactive
CC(C)NCc1ccc(-c2cccc(-c3nc4ccccc4[nH]3)c2)cc1,34%,21%,0%,101% (active),inactive,inactive,inactive,inactive
CCCc1cc(Cc2cnc(N)nc2N)cc(CCC)c1OCCCCC(=O)O,23%,18%,-2%,95% (active),inactive,inactive,inactive,inactive
Cc1ccc(CCC(C)NCC(O)c2cccc(C(F)(F)F)c2)cc1 (stereo not given),98% (active),-17%,4%,99% (active),inactive,inactive,inactive,inactive
Cc1cc(OCC2CCCN(c3ncc(C(=O)NC4CC4)cc3Cl)C2)ccc1F (stereo not given),68% (active),3%,-1%,88% (active),inactive,inactive,inactive,inactive
Cc1ccc(-c2nc3cc(NC(=O)c4ccc([N+](=O)[O-])o4)ccc3o2)cc1Cl,97% (active),24%,-3%,102% (active),inactive,inactive,inactive,inactive
O=C(NCCc1ccccc1)c1cc(-c2cccnc2)cnc1NCC1CC1,35%,3%,6%,93% (active),inactive,inactive,inactive,inactive
Cc1cc(Nc2ccc(C)c(Cl)c2)n2ncnc2n1,91% (active),6%,-1%,98% (active),inactive,inactive,inactive,inactive
Cc1ccc(C2(CN3CCC(NC(=O)c4ccn[nH]4)CC3)CCCCC2)cc1,96% (active),-6%,-3%,97% (active),inactive,inactive,inactive,inactive
CCCCCCCn1c2c(c(=N)c3c1CCC3)CCCC2,98% (active),46%,1%,98% (active),inactive,inactive,inactive,inactive
Cc1[nH]c(C)c(-c2ccc(-c3cc(C(F)(F)F)cc(C(F)(F)F)c3)nc2)c(=O)c1Br,96% (active),18%,0%,98% (active),inactive,inactive,inactive,inactive
Cn1cc(C2CCN(CCCCCNC(=O)/C=C/c3ccc(Cl)c(Cl)c3)CC2)c2cc(O)ccc21,-2%,11%,-2%,94% (active),inactive,inactive,inactive,inactive
COc1ccc(C(=O)N2CCC(CN3CCOC(c4ccccc4)(c4ccccc4)C3)CC2)cc1,96% (active),19%,5%,95% (active),inactive,inactive,inactive,inactive
c1ccc(CN2CCc3cc4nccc(N5CCNCC5)c4cc32)cc1,99% (active),9%,-4%,100% (active),inactive,inactive,inactive,inactive
COc1ccc2nccc(N3C[C@H]4C[C@@H]3CN4CCNCc3ccc4c(n3)NC(=O)CS4)c2n1,0%,21%,1%,99% (active),inactive,inactive,inactive,inactive

SMILES,growth inhibition [1],inhibition [2],inhibition [3],growth inhibition [4],outcome [5],outcome [6],outcome [7],outcome [8]
C(=Cc1nc2ccccc2s1)c1ccc2c(c1)OCCO2,96% (active),13%,1%,98% (active),inactive,inactive,inactive,inactive
O=C(CNC(=O)c1ccc(O)cc1)Nc1cccc(-c2cccc(-c3nc4ccc(C(F)(F)F)cc4[nH]3)c2)c1,28%,63% (active),5%,96% (active),inactive,inactive,inactive,inactive
c1ccc(COc2ccc(Cn3ccc(-c4ccc(-n5ccnc5)cc4)n3)cc2)cc1 (tested in a mixture with another compound),67% (active),2%,-1%,94% (active),inactive,inactive,inactive,inactive
COc1ccccc1NC(=O)Nc1ccc(-c2cccc(-c3nc4ccccc4[nH]3)c2)cc1,25%,42%,0%,101% (active),inactive,inactive,inactive,inactive
CCC(C)NC(=O)Nc1ccc(-c2cccc(-c3nc4ccccc4[nH]3)c2)cc1 (stereo not given),37%,41%,7%,94% (active),inactive,inactive,inactive,inactive
CC(=O)Nc1nnc(SCc2c(C)cc(C(C)(C)C)cc2C)s1,91% (active),3%,-4%,98% (active),inactive,inactive,inactive,inactive
CNc1ccc(CNCc2cccc(-c3ccc(-c4nc5ccc(C(F)(F)F)cc5[nH]4)cc3)c2)cc1,100% (active),21%,0%,101% (active),inactive,inactive,inactive,inactive
CCCCOc1cc2c(cc1OCC)C(C=Cc1ccc(Cl)cc1Cl)=NCC2,95% (active),-2%,-1%,97% (active),inactive,inactive,inactive,inactive
O=C(Nc1ccc(-c2cccc(-c3nc4ccccc4[nH]3)c2)cc1)Nc1ccc(Cl)c(Cl)c1,80% (active),61% (active),-2%,101% (active),inactive,inactive,inactive,inactive
CN1CCN(c2ccc(Nc3c(C(N)=O)cnc4cc(-c5ccoc5)ccc34)cc2C(F)(F)F)CC1,97% (active),13%,-9%,100% (active),inactive,inactive,inactive,inactive
CCCNc1ccc(-c2cc(C(N)=O)c3[nH]cc(C4CCN(S(=O)(=O)CC)CC4)c3c2)cn1,42%,6%,-1%,99% (active),inactive,inactive,inactive,inactive
Cc1ccc2c(c1C)NC(=O)C21NN=C(c2ccccc2)S1 (stereo not given),65% (active),31%,0%,97% (active),inactive,inactive,inactive,inactive
CC(C)C1=C[C@H]2C[C@]3(C4OCCO4)[C@@H]4CC[C@@H](C)[C@H]4C[C@@]2(COCc2cccc(C#N)c2)[C@]13C(=O)OC(c1ccccc1)c1ccccc1,92% (active),-5%,8%,88% (active),inactive,inactive,inactive,inactive
Cc1ccc(Nc2nc(-c3ccccn3)cs2)nc1,97% (active),60% (active),-8%,94% (active),inactive,inactive,inactive,inactive
CCN(CC)CCCC(C)Nc1cc(C=Cc2ccc([N+](=O)[O-])cc2)nc2ccc(OC)cc12 (stereo not given),100% (active),37%,4%,100% (active),inactive,inactive,inactive,inactive
Cc1[nH]c2ccccc2c(=O)c1[N+](=O)[O-],-2%,5%,-5%,88% (active),inactive,inactive,inactive,inactive
O=C(Nc1cccc(F)c1)NC1CCN(CCCCCNC(=O)[C@@H]2C[C@H]2c2ccc(Cl)c(Cl)c2)CC1,12%,41%,4%,101% (active),inactive,inactive,inactive,inactive
COc1cc(Cc2cnc(N)nc2N)cc(OC)c1OCCCCC(=O)O,-1%,-4%,-4%,88% (active),inactive,inactive,inactive,inactive
CC(C)CCN1CCCN(Cc2ccc(C(=O)Nc3ccc(F)c(F)c3)cc2)CC1,27%,36%,5%,88% (active),inactive,inactive,inactive,inactive
CC(C)Cc1c(O)nc(SCCN2CCOCC2)[nH]c1=O,-5%,19%,1%,88% (active),inactive,inactive,inactive,inactive
